Mito fusion yeast – mitochondrial division inhibition or fusion activation. AID 485298. S. cerevisiae fusion-defective mutant growth rescue, CellTiterGlo 48 h. 320,000 tested, 0.23% active. Potency, µM (doses to about 46.1 µM), hits mostly activators; further: nearly all actives have a fitted effect of over 45% in size
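S. cerevisiae fusion-defective temperature-sensitive mutants (e.g. fzo1-1, mgm1-5) grown 48 h at 37C in YPEG (ethanol/glycerol non-fermentable) medium with 23 nl compound per well; growth rescue read as CellTiterGlo luminescence.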
Anesthetic bind – candidate novel general anesthetic via apoferritin binding; P02791; apoferritin/1-aminoanthracene competitive binding, fluorescence; Potency, µM (doses to about 77.5 µM), hits mostly inhibitors; 350,000 tested, 0.074% active; AID 485281; further: nearly all actives have a fitted effect of over 20% in size
Target sequence (P02791 2-175 limits assumed): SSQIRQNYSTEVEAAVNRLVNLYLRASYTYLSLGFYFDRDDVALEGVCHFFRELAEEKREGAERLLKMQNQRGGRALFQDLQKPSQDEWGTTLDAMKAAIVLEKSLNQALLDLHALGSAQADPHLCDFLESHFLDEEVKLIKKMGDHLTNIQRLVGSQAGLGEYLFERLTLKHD
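10 uM apoferritin + 50% sat. 1-AMA, PBS; cpd 10 min RT; Ex380/Em535 endpoint; normalized to free probe vs complex; 4-param Hill fit; propofol titration as pos. ctrl.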
Akt phos inh – inhibitors of Akt phosphorylation. Neuro2A IGF-stimulated pAkt S473 HTRF, 20 min; active compounds read low. AID 651550. 360,000 tested, 0.32% active. activity change, % for hits at 50 µM; in the data active means activity change below about -80%; inconclusive means mostly about -51% to -80%
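Neuro2A cells (4,500/well, DMEM with 0.5% FBS) were treated with compound at a single 50 µM final concentration, stimulated with 6 nM IGF for 20 min at 37 °C, and lysed. Phospho-Akt Ser473 was read by HTRF as 665/615 ratio ×10^4.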
aSyn yeast inh – inhibitors of alpha-synuclein toxicity in yeast; Yeast expressing alpha-synuclein, growth rescue, BacTiter-Glo, 24 h; Potency, µM (top dose mostly 46.1 µM), usual class: activators; 370,000 tested, 0.14% active; AID 652106; further: nearly all actives have a fitted effect of over 65% in size
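Rescue of yeast growth: cells expressing toxic alpha-synuclein, induced in galactose at OD600 0.02, incubated with compound 24 h at 30 C. ATP luminescence quantified growth; inhibitors of toxicity appear as activators.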
CCT chaperon mod – modulators of cytosolic chaperonin (CCT/TRiC) activity; 360,000 tested, 0.3% active; purified chaperonin ATPase assay, HTRF ADP detection, 30 min; activity change, % (test concentration not listed), hits read low; in the data active means activity change below about -30%
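We incubate TRiC, 40 or 20 nM final, with library compounds at 76 uM and 10 uM ATP for 30 min at 37 °C. ADP formed is detected with Transcreener HTRF reagents after 30 min at room temperature.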
TDP43 rescue – TDP-43 toxicity inhibition in yeast; TDP-43 expressing yeast growth rescue, BacTiter-Glo, 24 h; 410,000 tested, 1.8% active; Potency, µM (titrated, usually from 46.1 µM), actives largely listed as activators; further: nearly all actives have a fitted effect of over 50% in size
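Luminescence from BacTiter-Glo reports growth of TDP-43-expressing yeast after 24 hr at 30 deg C with compound. Cells were raffinose-pregrown to mid-log, then seeded in galactose medium at OD600=0.02.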
Numbers stand for hits; - = inactive; ? = inconclusive; . = no result shown; ! = repeats disagree; [ ] = another dose, or the depositor's remark. The list is not random: actives were taken first. Their share in the collection is about 2.5%. Unless noted, the call rests on the fitted dose curve; in most records, active means well fitted curve in the direction sought with a large enough effect; inconclusive means small, poorly fitted or top-dose-only effect, or another doubt; inactive means no such curve, though single readings can be large; an effect the other way counts as inactive or inconclusive.

SMILES	Mito fusion yeast	Anesthetic bind	Akt phos inh	aSyn yeast inh	CCT chaperon mod	TDP43 rescue
Cc1cnn(C(=S)NCc2ccc(Cl)cc2)c1	-	-	-	-	-	-
COCCN1C(=O)/C(=C/c2cc3c(cc2Br)OCO3)NC1=S	-	-	-	-	-	20µM
Cc1cc(C(=O)CN2C(=O)NC(c3ccccc3)(c3ccccc3)C2=O)c(C)n1Cc1ccccc1	-	-	-136%	-	-	-
CCCn1nc(NC(=O)CC)c2cc3cccc(C)c3nc21	?	-	-	-	-	-
CCNC(=S)N(Cc1ccc(OC)cc1)C1CC(=O)N(c2ccc(OCC)cc2)C1=O (centres undefined)	-	-	-	-	-	-
O=[N+]([O-])c1ncccc1OCc1ccccc1Br	-	?	-	-	-	?
COc1ccc(-n2nnnc2SCC(=O)NC2CCCC2)cc1OC	-	-	-	-	-	-
COc1cc(C)ccc1S(=O)(=O)NC(=O)C1(C)CCN1C(=O)C1(c2ccc(Cl)cc2)CCC1 (centres undefined)	.	.	-	-	-	28.2µM
O=c1cc2c(nn1Cc1ccc(F)cc1)-c1ccccc1CC2	12.6µM	?	-	-	-	-
COc1ccccc1C(=O)Nc1ccc(-c2cc(C(F)(F)F)nn2-c2ccccc2)cc1	.	-	.	.	.	-
O=C(Nc1ccc(F)cc1F)c1ccc(-n2cnc3cccnc32)cc1	.	-	.	-	.	?
Cc1cc(C)c2c(CCl)cc(=O)oc2c1	-	-	-	-	-	7.1µM
CN(Cc1ccc(Cl)s1)C(=O)CCl	-	-	-	-	-	10µM
Cc1ccccc1NC(=O)c1ccccc1OCC(=O)Nc1ccc(Br)cc1	.	.	.	-	.	.
COc1ccc(CNc2nc(NCc3ccc(OC)cc3)n(S(C)(=O)=O)n2)cc1	-	-	-	-	-	-
Cc1ccc(Nc2nc(NCc3ccco3)nc3nccnc23)cc1	.	.	.	-	.	.
CCOC(=O)c1ccc(CN(Cc2ccccc2)S(=O)(=O)c2cccc([N+](=O)[O-])c2)cc1	-	-	-	-	-33	-
O=C(COc1ccccc1)Nc1nnc(-c2ccc(Cl)cc2)o1	-	-	-	14µM	-	14µM
CCc1c(-c2ccccc2F)ncn1Cc1cccc(-c2ccccc2)c1	.	.	-	-	.	20µM
CCOC(=O)c1[nH]c2ccccc2c1NC(=O)c1cc(Cl)ccc1Cl	.	-	.	.	.	-
CCOC(=O)c1cc(C(C)(C)C)oc1CN	-	-	-	-	-	-
C[C@H]1[C@H](c2ccccc2)C[C@@H](C(=O)O)C1(C)C	-	.	-	-	-	14µM
O=CNc1ccc(/C=C/c2ccnc3ccccc23)cc1	.	.	.	-	.	.
Cc1ccc(N2CCN(C(=O)Nc3cn(CC(C)C)c(=O)c4ccccc34)CC2)c(C)c1	.	-	.	-	.	-
Cc1cccc(C)c1NC(=O)c1nc(S(=O)(=O)Cc2ccccc2)ncc1Cl	-	-	-	-	-	10µM
SMILES	Mito fusion yeast	Anesthetic bind	Akt phos inh	aSyn yeast inh	CCT chaperon mod	TDP43 rescue
CN1CC(c2ccccc2)C2(SC(=S)N(Cc3ccco3)C2=O)C12C(=O)Nc1ccccc12 (centres undefined)	-	?	-	-	-	-
CC(=O)N(Cc1c(C)nn(-c2ccccc2)c1Cl)c1ccc(Cl)cc1	-	-	-	-	-	-
COc1ccc(NC(=O)c2csc3c2CCCCC3)cc1	.	-	.	.	.	-
Clc1ccc(C2Nc3cccc4cccc(c34)N2)cc1	-	-	-	-	-56	?
COc1ccccc1NC(=O)c1ccc([N+](=O)[O-])o1	.	.	-	-	-	?
CC1(Cc2ccccc2F)C(=O)Nc2c(Cl)ccc(Cl)c21 (centres undefined)	.	.	-	11µM	-	-
CCn1c(SCC(=O)Nc2sc3c(c2C#N)CCC(C(C)(C)C)C3)nnc1-c1ccco1 (centres undefined)	-	28µM	-	-	-	-
c1ccc(-c2nn3c(C4CCCCC4)nnc3s2)cc1	-	-	-114%	-	-	20µM
c1ccc(CNc2ncnc3c2ncn3Cc2ccccc2)cc1	.	.	.	-	.	.
CCOC(=O)C(C(=O)OCC)N(Cc1cc(OC)ccc1OC)C(=O)C1CC(CO[Si](C)(C)C(C)(C)C)=CN1C(=O)OC(C)(C)C (centres undefined)	.	-	.	.	.	.
O=C1CC(SCc2nc3ccccc3[nH]2)C(=O)N1c1ccc(F)c(Cl)c1 (centres undefined)	-	-	.	.	-	12.6µM
COCCOC(=O)c1c(C)oc2ccc(OC(=O)c3ccco3)cc12	?	-	-	-	-	?
O=C(O)c1cc(N/N=C/c2ccncc2)ccc1Cl	-	-	-	-	-	-
O=C(Nc1ccc2c(c1)N(C1CCCC1)C(=O)c1ccccc1S2)c1cccc(F)c1	.	-	.	.	.	-
Cc1ccc(C(c2sc3nc(-c4ccco4)nn3c2O)N2CCCCC2)cc1 (centres undefined)	.	-	.	.	.	-
COC(=O)c1cc(Br)ccc1NC(=O)Nc1ccc(C)cc1	.	.	-115%	-	-	-
Cc1cccc(-c2nc(CSc3nncn4c3cc3oc(C)cc34)c(C)o2)c1	.	-	.	.	.	-
CCOc1ccccc1C(=O)NC(C(=O)OCC(=O)Nc1nnc(-c2ccccc2)o1)C(C)C (centres undefined)	-	-	-	?	-	?
Cc1cc(C)n2cc(CSc3ncccc3C(=O)O)nc2n1	-	-	-111%	-	-	-
CC(=O)CSc1nc(-c2ccccc2)c(-c2ccccc2)o1	-	-	-	-	-	16µM
Fc1ccccc1CN1CCCCCCC1	-	-	-104%	-	-	-
CCOC(=O)N1CCN(Cc2ccccn2)CC1	-	-	-104.7%	-	-	-
COc1ccc(Br)cc1Cn1nnc(C(=O)Nc2ccc3c(c2)OCCO3)c1N	10µM	-	-	-	-	-
Cc1ccc(S(=O)(=O)NCC(=O)NCC2COc3ccccc3O2)cc1C (centres undefined)	-	.	-	-	-	-
N#Cc1cccc(-c2nnc(SCc3ccccc3C#N)o2)c1	-	-	-	-	-	18µM
CCOC(=O)C1CCN(C(=O)C2CCN(c3nnc(C)c4c(C)n(-c5ccccc5)nc34)CC2)CC1	.	-	.	.	.	-
COc1cc(OC)cc(-n2nnnc2SCC(=O)NC2CCCC2)c1	-	-	-115%	-	-	-

High-throughput results deposited in PubChem by National Center for Advancing Translational Sciences (NCATS).
